According to PubChem BioAssay:
Calls of active or inactive are those of the source. Unless noted, how the calls were made is not given here.

Key:
[1] = system: Wnt5a (protein binding on small-molecule microarray); experiment: Wnt5a binders on small-molecule microarray, primary screen, biophysical, 635/667 nm fluorescence (AID 1142); settings: 635 nm fluorescence, higher = more signal;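 further: fluorescence read at 667 nm with signal to noise per printed feature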
[2] = cell viability in Huh7 cells, primary screen, cytotoxicity control for HCV replication inhibitor project, CellTiter-Glo luminescence, basal, 48 h (AID 1143); settings: Huh7 HCV replicon, higher = more signal, called active from +8 up or from −8 down;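 further: Huh7 hepatoma cells carrying a hepatitis C replication reporter with no stimulus; test concentration not given here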
[3] = P. aeruginosa biofilm formation inhibitors, primary screen, PAO1 strain, BacTiter-Glo luminescence, LB-PBS (AID 1144); settings: 12 h, higher = more signal
[4] = CREB reporter modulators without forskolin, primary screen, cell-based, PC12, CRE-LacZ reporter, unstimulated (AID 1145); settings: no forskolin, luminescence, 4.5 h, higher = more signal, called active from +8 up or from −8 down
[5] = CREB reporter modulators under forskolin, primary screen, cell-based, PC12, CRE-LacZ reporter, forskolin-stimulated (AID 1146); settings: luminescence, 4.5 h, higher = more signal, called active from +8 up or from −8 down;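 further: PC12 cells with 6xCRE LacZ reporter stimulated by forskolin 10 µM; beta-galactosidase reporter signal reflecting CREB driven transcription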
[6] = biological target: Streptavidin (Streptomyces avidinii) (UniProt P22629); experiment: streptavidin binders on small-molecule microarray, primary screen, artefact control for SMM compound annotation, biophysical, 635/667 nm fluorescence (AID 1147); settings: streptavidin binding, higher = more signal;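 further: signal reflects streptavidin binding to arrayed compounds as a control protein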
Chain of Streptavidin (Streptomyces avidinii) (P22629 whole entry, looked up): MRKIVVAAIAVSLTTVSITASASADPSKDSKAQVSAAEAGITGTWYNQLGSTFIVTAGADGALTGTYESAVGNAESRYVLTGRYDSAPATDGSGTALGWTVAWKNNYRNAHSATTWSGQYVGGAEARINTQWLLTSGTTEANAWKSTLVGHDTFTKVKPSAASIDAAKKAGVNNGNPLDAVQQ

[7] = small-molecule binders of probe aInhba, primary screen, biochemical, small-molecule microarray, 635/667 nm fluorescence (AID 1148); settings: higher = more signal;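 further: score merges 667nm spot fluorescence with signal-to-noise for antibody binding to printed compounds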
Torsin-1A (Homo sapiens) [8] = biological target: Torsin-1A (Homo sapiens) (UniProt O14656); experiment: torsin A binders from cell lysate, primary screen, small-molecule microarray, wild-type, 635/667 nm (AID 1149); settings: COS7 hTOR1A-WT lysate, 635 nm fluorescence, higher = more signal
Chain of Torsin-1A (Homo sapiens) (O14656 whole entry, looked up): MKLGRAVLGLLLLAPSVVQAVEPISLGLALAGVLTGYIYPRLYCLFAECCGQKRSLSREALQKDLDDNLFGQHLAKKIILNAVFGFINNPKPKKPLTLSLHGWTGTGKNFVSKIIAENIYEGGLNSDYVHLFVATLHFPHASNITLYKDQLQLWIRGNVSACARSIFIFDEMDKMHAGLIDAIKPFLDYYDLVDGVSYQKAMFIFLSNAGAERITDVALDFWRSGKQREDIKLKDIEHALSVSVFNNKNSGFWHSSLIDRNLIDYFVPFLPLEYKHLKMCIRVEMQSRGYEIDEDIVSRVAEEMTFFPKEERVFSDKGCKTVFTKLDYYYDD

Torsin-1A (Homo sapiens) [9] = biological target: Torsin-1A (Homo sapiens) (UniProt O14656); experiment: small-molecule binders of mutant TOR1A in lysate, primary screen, cell lysate, small-molecule microarray, COS7 lysate, 635/667 nm fluorescence (AID 1150); settings: COS7 hTOR1A mutant lysate, 635 nm fluorescence, higher = more signal;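 further: score pools 667 nm emission and signal to noise measuring lysate protein binding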
[10] = system: Sonic hedgehog protein (Shh); experiment: small-molecule binders of Shh protein, primary screen, biochemical, small-molecule microarray, 635/667 nm fluorescence (AID 1151); settings: small-molecule microarray binding, 635 nm fluorescence; higher = more signal;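 further: Shh protein binding to compounds spotted on small-molecule microarray slides; score combines spot fluorescence intensity with signal-to-noise across triplicate slides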
[11] = E. coli DRC41 culture turbidity changes, primary screen, E. coli filamentation inducer project, strain DRC41, OD650, 48 h (AID 1152);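 further: E. coli MC1000 strain DRC41 lacking acrAB efflux pump and sulA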; settings: E. coli DRC41 (acrAB sulA), higher = more signal, called active from +8 up or from −8 down
[12] = small-molecule binders of probe aLefty1, primary screen, biochemical, small-molecule microarray, 635/667 nm fluorescence (AID 1153); settings: higher = more signal;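 further: score merges spot fluorescence with signal-to-noise ratio from the scanned slide images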
[13] = PSAC antagonists in infected red cells, primary screen, cell-based, P. falciparum Indochina, OD700, 1 h (AID 1154); settings: P. falciparum Indochina infected RBC osmotic lysis, higher = more signal, called active from +8 up or from −8 down
[14] = PSAC antagonists in infected red cells, primary screen, cell-based, P. falciparum Indochina, OD700, 2 h (AID 1155);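 further: lysis reports solute entry through the parasite surface anion channel PSAC; channel blockers reduce lysis of infected cells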; settings: P. falciparum Indochina infected erythrocytes, osmotic lysis OD700; higher = more signal, called active from +8 up or from −8 down
[15] = osmotic lysis modulators in infected erythrocytes, primary screen, PSAC antagonist project, cell-based, P. falciparum Indochina, OD700, 3 h (AID 1156); settings: higher = more signal, called active from +8 up or from −8 down
[16] = PSAC antagonists in infected red cells, primary screen, cell-based, P. falciparum Indochina, OD700, 18 h (AID 1157); settings: P. falciparum Indochina infected erythrocytes, osmotic lysis OD700, 18 h; higher = more signal, called active from +8 up or from −8 down
[17] = modulators of S6 phosphorylation in cells, primary screen, cell-based, A549, cytoblot, luminescence, serum-stimulated (AID 1158); settings: A549 phospho-S6 cytoblot, 5 h, higher = more signal;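 further: serum-stimulated A549 lung adenocarcinoma cells; signal is phosphorylated S6 detected by cytoblot immunostaining with HRP secondary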
[18] = biological target: NADPH oxidase 2 (Homo sapiens) (UniProt P04839); experiment: NOX2-dependent H2O2 signal modulators, primary screen, NOX inhibitor project, cell-based, HEK293-NOX2, PMA-stimulated, Amplex Red fluorescence (AID 1159); settings: 45 min, higher = more signal, called active from +8 up or from −8 down; further: test concentration not given here
Chain of NADPH oxidase 2 (Homo sapiens) (P04839 whole entry, looked up): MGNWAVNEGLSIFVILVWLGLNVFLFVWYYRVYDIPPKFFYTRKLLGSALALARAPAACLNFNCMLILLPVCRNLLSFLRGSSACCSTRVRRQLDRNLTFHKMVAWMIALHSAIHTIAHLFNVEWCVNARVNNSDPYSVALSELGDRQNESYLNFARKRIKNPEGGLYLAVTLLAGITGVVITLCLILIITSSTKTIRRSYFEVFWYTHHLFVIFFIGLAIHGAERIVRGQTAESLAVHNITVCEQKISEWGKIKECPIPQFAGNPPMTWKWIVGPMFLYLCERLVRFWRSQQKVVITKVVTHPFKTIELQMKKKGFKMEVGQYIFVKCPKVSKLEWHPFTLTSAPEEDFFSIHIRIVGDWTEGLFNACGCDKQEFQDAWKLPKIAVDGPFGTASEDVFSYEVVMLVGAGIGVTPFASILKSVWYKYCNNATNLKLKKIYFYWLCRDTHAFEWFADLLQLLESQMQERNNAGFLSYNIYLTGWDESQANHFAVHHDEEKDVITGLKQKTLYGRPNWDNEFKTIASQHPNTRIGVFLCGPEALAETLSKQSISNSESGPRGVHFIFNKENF

[19] = biological target: NADPH oxidase 4 (Homo sapiens) (UniProt Q9NPH5); experiment: NOX4-dependent H2O2 signal modulators, primary screen, NOX inhibitor project, cell-based, HEK293-NOX4, tetracycline-induced, Amplex Red fluorescence (AID 1160); settings: 45 min, higher = more signal, called active from +8 up or from −8 down
Chain of NADPH oxidase 4 (Homo sapiens) (Q9NPH5 whole entry, looked up): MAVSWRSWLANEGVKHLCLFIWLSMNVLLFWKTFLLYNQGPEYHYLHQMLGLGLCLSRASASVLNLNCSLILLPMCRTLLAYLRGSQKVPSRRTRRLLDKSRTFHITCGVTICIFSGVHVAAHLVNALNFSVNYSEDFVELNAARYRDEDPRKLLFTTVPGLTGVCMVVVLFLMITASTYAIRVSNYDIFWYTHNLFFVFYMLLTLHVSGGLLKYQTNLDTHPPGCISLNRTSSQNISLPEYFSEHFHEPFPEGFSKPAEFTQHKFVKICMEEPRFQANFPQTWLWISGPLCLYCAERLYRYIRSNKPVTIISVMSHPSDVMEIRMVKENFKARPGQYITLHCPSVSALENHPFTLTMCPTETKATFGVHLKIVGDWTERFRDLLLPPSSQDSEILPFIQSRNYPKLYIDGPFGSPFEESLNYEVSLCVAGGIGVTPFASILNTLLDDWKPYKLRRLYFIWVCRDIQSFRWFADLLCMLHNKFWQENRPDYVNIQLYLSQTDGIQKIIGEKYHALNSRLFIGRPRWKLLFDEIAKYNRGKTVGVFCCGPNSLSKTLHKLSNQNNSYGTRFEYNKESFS

[20] = biological target: NADPH oxidase 5 (Homo sapiens) (UniProt Q96PH1); experiment: NOX5-dependent H2O2 signal modulators, primary screen, NOX inhibitor project, cell-based, HEK293-NOX5, Amplex Red fluorescence (AID 1161); settings: HEK293-NOX5, ionomycin, 45 min, higher = more signal
Chain of NADPH oxidase 5 (Homo sapiens) (Q96PH1 whole entry, looked up): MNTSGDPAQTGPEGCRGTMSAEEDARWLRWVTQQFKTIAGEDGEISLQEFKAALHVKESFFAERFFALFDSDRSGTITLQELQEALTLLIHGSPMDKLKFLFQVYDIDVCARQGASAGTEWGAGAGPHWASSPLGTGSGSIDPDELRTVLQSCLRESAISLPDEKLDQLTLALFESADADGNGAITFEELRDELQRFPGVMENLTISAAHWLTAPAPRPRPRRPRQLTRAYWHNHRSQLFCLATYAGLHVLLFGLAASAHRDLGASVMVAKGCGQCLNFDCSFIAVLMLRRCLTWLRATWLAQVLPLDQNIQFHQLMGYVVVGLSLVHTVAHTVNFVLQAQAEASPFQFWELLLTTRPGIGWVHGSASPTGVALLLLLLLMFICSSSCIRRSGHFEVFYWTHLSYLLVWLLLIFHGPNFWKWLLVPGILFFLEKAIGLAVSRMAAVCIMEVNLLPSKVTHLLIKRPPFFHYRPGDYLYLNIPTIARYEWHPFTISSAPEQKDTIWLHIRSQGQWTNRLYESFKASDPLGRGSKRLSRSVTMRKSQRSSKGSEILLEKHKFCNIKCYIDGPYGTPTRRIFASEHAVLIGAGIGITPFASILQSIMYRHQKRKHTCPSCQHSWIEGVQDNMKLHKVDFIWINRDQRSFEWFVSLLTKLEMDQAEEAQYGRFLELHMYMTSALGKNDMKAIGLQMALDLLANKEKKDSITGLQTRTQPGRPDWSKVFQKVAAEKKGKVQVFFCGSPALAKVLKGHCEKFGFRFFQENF

Question: For `[N-]=[N+]=Nc1ccccc1C[C@]1(C(=O)NCC(O)CO)N=C(c2ccc(OCCCO)cc2)O[C@H]1c1ccccc1` (stereo not given in full), which composite z-score [1] is on record?
Answer: -0.541

Question: What about the z-score [2] of the same molecule?
Answer: -3.23 (inactive)

Question: What about the z-score [3] of the same molecule?
Answer: 0.382 (inactive)

Question: What about the z-score [4] of the same molecule?
Answer: 1.19 (inactive)

Question: What about the z-score [5] of the same molecule?
Answer: -1.55 (inactive)

Question: And the composite z-score [6]?
Answer: 0.204

Question: And the composite z-score [7]?
Answer: 0.0134

Question: And the composite z-score (Torsin-1A (Homo sapiens) [8])?
Answer: -0.268

Question: And the composite z-score (Torsin-1A (Homo sapiens) [9])?
Answer: 0.089

Question: And the composite z-score [10]?
Answer: -1.61

Question: What about the z-score [11] of the same molecule?
Answer: -0.2 (inactive)

Question: And the composite z-score [12]?
Answer: 0.027

Question: And the z-score [13]?
Answer: 19.9 (active)

Question: And the z-score [14]?
Answer: 3.78 (inactive)

Question: And the z-score [15]?
Answer: 1.64 (inactive)

Question: What about the z-score [16] of the same molecule?
Answer: 1.18 (inactive)

Question: And the z-score [17]?
Answer: -0.132

Question: What about the z-score [18] of the same molecule?
Answer: 1.34 (inactive)

Question: And the z-score [19]?
Answer: 0.567 (inactive)

Question: What about the z-score [20] of the same molecule?
Answer: -1.25

Question: What does the source list for `C=CCNC(=O)[C@@H]1[C@H]2C(=O)O[C@H](c3ccccc3)[C@H](c3ccccc3)N2[C@H](c2ccc(OCCO)cc2)[C@@]12C(=O)N(C(=O)OCCOC)c1ccc(C#CCNC(N)=O)cc12`?
Answer: composite z-score [1]: 0.372; z-score [2]: -1.1 (inactive); z-score [3]: 0.388 (inactive); z-score [4]: 0.505 (inactive); z-score [5]: -0.419 (inactive); composite z-score [6]: 0.348; composite z-score [7]: 0.115; composite z-score (Torsin-1A (Homo sapiens) [8]): 0.609; composite z-score (Torsin-1A (Homo sapiens) [9]): 0.733; composite z-score [10]: 1.56; z-score [11]: 1.43 (inactive); composite z-score [12]: 0.284; z-score [13]: 4.2 (inactive); z-score [14]: 0.921 (inactive); z-score [15]: 1.47 (inactive); z-score [16]: 0.514 (inactive); z-score [17]: 0.472; z-score [18]: 0.827 (inactive); z-score [19]: -0.213 (inactive); z-score [20]: 0.0624

Question: Which composite z-score [1] does the source give for `COc1ccc([Si](C)(C)[C@H]2[C@H](CCn3cc([C@H](O)c4ccccc4)nn3)O[C@@]3(C(=O)N(C)c4ccccc43)[C@@H]2C)cc1` here?
Answer: -0.319

Question: What about the z-score [2] of the same molecule?
Answer: -3.31 (inactive)

Question: What about the z-score [3] of the same molecule?
Answer: -0.573 (inactive)

Question: And the z-score [4]?
Answer: 2.69 (inactive)

Question: And the z-score [5]?
Answer: -1.28 (inactive)

Question: What about the composite z-score [6] of the same molecule?
Answer: -0.814

Question: And the composite z-score [7]?
Answer: -0.0221

Question: What about the composite z-score (Torsin-1A (Homo sapiens) [8]) of the same molecule?
Answer: -0.71

Question: And the composite z-score (Torsin-1A (Homo sapiens) [9])?
Answer: -0.193

Question: What about the composite z-score [10] of the same molecule?
Answer: 1.36

Question: And the z-score [11]?
Answer: 0.294 (inactive)

Question: And the composite z-score [12]?
Answer: 0.573

Question: And the z-score [13]?
Answer: 5.08 (inactive)

Question: What about the z-score [14] of the same molecule?
Answer: 1.5 (inactive)

Question: What about the z-score [15] of the same molecule?
Answer: 0.56 (inactive)

Question: And the z-score [16]?
Answer: 0.866 (inactive)

Question: And the z-score [17]?
Answer: 0.334

Question: And the z-score [18]?
Answer: -0.0243 (inactive)

Question: What about the z-score [19] of the same molecule?
Answer: 0.0296 (inactive)

Question: What about the z-score [20] of the same molecule?
Answer: -1.24

Question: Which composite z-score [1] does the source give for `CN(C)CCCCCCNC(=O)[C@@H]1C[C@@H]2C(=O)N3CCC[C@H]3C(=O)N2[C@@H]1c1ccc(O)cc1` here?
Answer: 0.21

Question: What about the z-score [2] of the same molecule?
Answer: -0.892 (inactive)

Question: What about the z-score [3] of the same molecule?
Answer: -0.999 (inactive)

Question: What about the z-score [4] of the same molecule?
Answer: 0.561 (inactive)

Question: And the z-score [5]?
Answer: -0.439 (inactive)

Question: And the composite z-score [6]?
Answer: -0.331

Question: And the composite z-score [7]?
Answer: 0.138

Question: What about the composite z-score (Torsin-1A (Homo sapiens) [8]) of the same molecule?
Answer: 1.4

Question: What about the composite z-score (Torsin-1A (Homo sapiens) [9]) of the same molecule?
Answer: 1.46

Question: And the composite z-score [10]?
Answer: 2.17

Question: And the z-score [11]?
Answer: 1.12 (inactive)

Question: And the composite z-score [12]?
Answer: 0.457

Question: And the z-score [13]?
Answer: 0.974 (inactive)

Question: And the z-score [14]?
Answer: -1.24 (inactive)

Question: And the z-score [15]?
Answer: 1.09 (inactive)

Question: What about the z-score [16] of the same molecule?
Answer: -1.93 (inactive)

Question: What about the z-score [17] of the same molecule?
Answer: 1.12

Question: What about the z-score [18] of the same molecule?
Answer: -0.245 (inactive)

Question: And the z-score [19]?
Answer: -0.176 (inactive)

Question: And the z-score [20]?
Answer: 0.884

Question: What does the source list for `C=CCC(OC(C)=O)[C@@H]1[C@@H](N(Cc2ccc(-c3cccc(C(F)(F)F)c3)o2)C(=O)c2cccc3ccccc23)c2cc(OCCCO)ccc2N1C(=O)Cc1ccc2ccccc2c1` (stereo not given in full)?
Answer: composite z-score [1]: -0.078; z-score [2]: -0.952 (inactive); z-score [3]: 0.318 (inactive); z-score [4]: 0.307 (inactive); z-score [5]: 0.848 (inactive); composite z-score [6]: -0.253; composite z-score [7]: 0.374; composite z-score (Torsin-1A (Homo sapiens) [8]): 1.34; composite z-score (Torsin-1A (Homo sapiens) [9]): -0.361; composite z-score [10]: 0.248; z-score [11]: -0.599 (inactive); composite z-score [12]: -0.147; z-score [13]: 0.877 (inactive); z-score [14]: -0.397 (inactive); z-score [15]: 1.31 (inactive); z-score [16]: -0.449 (inactive); z-score [17]: 0.359; z-score [18]: -2.15 (inactive); z-score [19]: -0.933 (inactive); z-score [20]: -1.04
